Here are results for 40 compounds from PubChem BioAssay (EPA / NIEHS).

The source made the active and inactive calls. The calls were made as follows: active = hit-call score of the fitted dose curve at least 0.9, where 1 is the maximum; inactive = score below 0.9.

This assay is described as follows: APR_HepG2_CellCycleArrest_72hr: Apredica 72-hour HepG2 Assay for Cell Cycle Arrest (AID 2282914). The note with it: high-content imaging, actives raise or lower the signal. As for the experimental part:
APR_HepG2_72hr is a cell-based, multiplexed-readout assay that uses HepG2, a human liver cell line, with measurements taken at 72 hours after chemical dosing in a 384-well plate.APR_HepG2_CellCycleArrest_72hr is one of 10 assay component(s) measured or calculated from the APR_HepG2_72hr assay. It is designed to make measurements of cell phenotype, a form of morphology reporter, as detected with fluorescence intensity signals by HCS Fluorescent Imaging technology.Data from the assay component APR_HepG2_CellCycleArrest_72hr was analyzed into 1 assay endpoint. This assay endpoint, APR_HepG2_CellCycleArrest_72hr, was analyzed with bidirectional fitting relative to DMSO as the negative control and baseline of activity. Using a type of morphology reporter, measures of all nuclear dna for gain or loss-of-signal activity can be used to understand the signaling at the pathway-level as they relate to the gene . Furthermore, this assay endpoint can be referred to as a primary readout, because this assay has produced multiple assay endpoints where this one serves a signaling function. To generalize the intended target to other relatable targets, this assay endpoint is annotated to the cell cycle intended target family, where the subfamily is arrest.
Cells were treated with dimethyl sulfoxide (DMSO) as a solvent control at a final concentration of 0.5% v/v or with compounds in DMSO with a resulting final DMSO concentration of 0.5% v/v. Compound treatment was done at concentrations of 0.39, 0.78, 1.56, 3.12, 6.24, 12.5, 25, 50, 100, and 200 uM in duplicate on each plate. Cells were treated with compounds for 1, 24, or 72 hr. Carbonyl […] m-chloro-phenylhydrazone (CCCP) and taxol were used as positive controls for mitochondrial function and cytoskeletal stability, respectively; DMSO served as the negative control for this experiment. Cells were fixed by the direct addition of 50 uL formaldehyde in Hank's Balanced Salt Solution (HBSS) to a final concentration of 3.7%. After incubation in the fixation medium for 30 min at room temperature (293-298 K), cells were rinsed twice with HBSS and treated with cell permeabilization buffer (16 uL of 0.5% Triton X-100) for 10 min at room temperature (293-298 K) before labeling. For mitochondrial membrane potential and mitochondrial measurements, pre-fixed cells were incubated with 50 uL of MitoTracker Red CMXRos (Invitrogen) at a concentration of 250 nM for 30 min before fixation. In the remaining cases, post-fixed cells were labeled by incubation with a multiplexed mixture of primary antibodies in HBSS for 60 min at room temperature (293-298 K) to detect immunoreactivity of c-Jun (1:500), phospho-histone H3 (1:100), phospho-histone H2A.x (1:200), p53 (1:400), alpha-tubulin (1:200) and Hoechst 33342 (2 ug/mL). Cells were labeled for multiplexed imaging on two separate plates: a) Hoechst 33342, MitoTracker Red, phospho-histone H3, and alpha-tubulin, and b) Hoechst 33342, phospho-histone H2A.x, and c-Jun. A final rinse with HBSS (50 uL) was performed before analysis. The primary and secondary antibodies for the proteins were phospho-histone H3 (rabbit anti-phospho-histone H3 and FITC-donkey anti-rabbit IgG), phospho-histone H2A.x (mouse anti-phospho-histone H2A.x and FITC-donkey anti-mouse IgG), c-Jun (rabbit anti-phospho-c-Jun and Cy3-donkey anti-rabbit IgG), p53 (sheep anti-p53 and Cy5-donkey anti-sheep IgG), alpha-tubulin (mouse anti-alpha-tubulin and Cy5-donkey anti-mouse IgG). These antibodies are available as the CellCiphr HepG2 assay kit (Millipore).Digital images of each well were captured using a Cellomics ArrayScan VTI (Thermo Scientific Cellomics) (0.8 NA objective, 0.63x optical coupler, and XF-93 filter set) at 20x magnification. The images were acquired using the autofocus feature of the ArrayScan instrument, which entails the following steps. First, the camera focuses on channel 1 (Hoechst 33342), where nuclei are identified. Second, a Z offset of 1 um is used for capturing mitochondria (MitoTracker Red). […]
As for `ClC1=C(Cl)C2(Cl)C3C(Cl)C(Cl)CC3C1(Cl)C2(Cl)Cl` (stereo not given), the outcome was inactive. The same measure, in the same setting: next, `CCCCN(CCCC)N=O`: “inactive”. The same measure, in the same setting: next, `CCNc1nc(Cl)nc(NC(C)(C)C)n1`: “inactive”; `O=P1(N(CCCl)CCCl)NCCCO1` (stereo not given): “inactive”; `O=[N+]([O-])c1ccccc1`: “inactive”. For the compound `Cc1ccc([N+](=O)[O-])cc1C`, the compound was called inactive. On the same count and under the same terms, next, `CSC(C)(C)C=NO`: “inactive”; `Cc1cccc(N)c1`: “inactive”.

Consider `CCOP(=S)(Oc1ccc([N+](=O)[O-])cc1)c1ccccc1` (stereo not given), for which the compound was called inactive. On the same count and under the same terms, then `CCOC(=O)c1ccccc1C(=O)OCC`, with “inactive”.

Take `Nc1cc2c3c(c1)C(c1ccccc1)=N[C@@H](NC(=O)c1cccnc1)C(=O)N3CC2`: the compound was classed as inactive. Turning to `O=P(Oc1ccccc1)(Oc1ccccc1)Oc1ccccc1`, the AC50 is 75.5 µM (active).

For `CCCCN(CCCC)SN(C)C(=O)Oc1cccc2c1OC(C)(C)C2`, the AC50 was 23.3 µM (active). As for `O=C(O)C(Cl)Cl`, the call was inactive. Still for that read-out and setting: next, `ClC(Cl)(Cl)c1ccccc1`: “inactive”. `CCOP(=S)(OCC)SCSCC`: the AC50 was 111 µM (active). As for `CC(Cl)(Cl)C(=O)O`, the result was inactive. `O=C(O)C1C(C(=O)O)C2(Cl)C(Cl)=C(Cl)C1(Cl)C2(Cl)Cl` (stereo not given): the outcome was inactive. Still for that read-out and setting: then `COCCOCCO`, with “inactive”; and `CCC1(c2ccccc2)C(=O)N=C(O)NC1=O` (stereo not given), with “inactive”. Still for that read-out and setting: next, `c1nc[nH]n1`: “inactive”. Still for that read-out and setting: then `CC(C)(C)OOC(C)(C)C`, with “inactive”. Regarding `CN(C)C(=O)Cl`, the call was inactive. Turning to `CC(Cc1ccc(OCC(=O)O)cc1)NCC(O)c1csc(C(F)(F)F)n1` (stereo not given), the outcome was inactive. On the same count and under the same terms, then `c1cc2c3c(cccc3c1)CC2`, with “inactive”; and `O=[N+]([O-])c1ccc(Cl)c(Cl)c1`, with “inactive”; and `Nc1ccc(Cl)cc1`, with “inactive”. For the compound `CCCN(CCC)c1c([N+](=O)[O-])cc(C(C)C)cc1[N+](=O)[O-]`, the AC50 was 35.4 µM (active). As for `CCOc1ccc(C(C)(C)COCc2cccc(Oc3ccccc3)c2)cc1`, the AC50 is 85.5 µM (active). As to `CCOS(=O)(=O)OCC`, the call was inactive.

In the case of `OCC1CO1` (stereo not given), the outcome was inactive. On to `CCCCc1ccccc1`, for which the call was inactive. The same measure, in the same setting: next, `c1ccc(OP(Oc2ccccc2)Oc2ccccc2)cc1`: “inactive”; `Cc1ccc(N)cc1N`: “inactive”. The same measure, in the same setting: then `ClC(Cl)c1ccccc1`, with “inactive”; and `CCN(CC)c1ccccc1`, with “inactive”; and `CCCCCCCc1ccc(O)cc1`, with “inactive”. Still for that read-out and setting: next, `c1ccc2c(c1)Nc1ccccc1S2`: “inactive”; `[N-]=[N+]=[N-]`: “inactive”. `CCC(C)(C)c1ccc(O)cc1`: the AC50 is 108 µM (active).

The AC50 is the concentration giving half of the maximal activity seen.
